Inhibition data for 95 compounds are collected here from PubChem BioAssay AID1850 (Southern Research Specialized Biocontainment Screening …, 2009).

In general, inhibition refers to the relative decrease from the control value, in per cent.

Each structure is given as a SMILES string. The campaign covered roughly 310,000 compounds. About 1,000 (0.32%) were called active. How the calls were made is not given here. The list is a sample of the results. Results with a measured potency or affinity are listed apart.

The nature of the assay: PhoP regulon inhibitors, Salmonella typhi PhoP promoter GFP reporter, confirmatory (AID 1850).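 Further: 0% = induced wells with vehicle and 100% = uninduced wells.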 The settings on record: fluorescence, 4 h, at 50 µM, active compounds read high.
`OCCNc1c2c(nc3ccccc13)CCCC2`: the inhibition was -3.18% (inactive).

`CNCCc1c[nH]c2ccccc12`: the inhibition is 10.1% (inactive).

In the case of `CN(C)CCCNc1nc(-c2ccccc2)nc2ccccc12`, the inhibition is -2.17% (inactive).

Consider `CN(C)CCCNc1c2c(nc3ccccc13)CCC2`, for which the inhibition was 5.26% (inactive).

For the compound `Fc1cccc(NCCc2c[nH]c3ccccc23)n1`, the inhibition is 3.37% (inactive).

`OCCNc1c2ccccc2nc2ccccc12`: the inhibition is 11.8% (inactive).

As for `N#CCCN(C(=O)COC(=O)c1ccc(CNS(=O)(=O)c2ccc(F)c(Cl)c2)cc1)c1ccc(F)cc1`, the inhibition was -2.96% (inactive).

For `Cc1ccc(CNC(=O)C2CCCN(c3nn4c(=O)cc(C)nc4s3)C2)cc1` (stereo not given), the inhibition was -0.07% (inactive).

Regarding `CCC1=C2CC[C@H]3C(=O)N(C)C(=O)[C@H]3[C@H]2[C@@]2(Cc3ccccc3)C(=NCC(=O)OC)OC(=O)N2C1=O`, the inhibition is -11.3% (inactive).

Take `CC(Sc1nnc(-c2ccccc2Br)o1)C(=O)N1CCOCC1` (stereo not given): the inhibition is 0.36% (inactive).

With `O=C(NCC1CCCO1)c1cccc(NC(=O)c2ccc(Br)cc2)c1` (stereo not given), the inhibition is -6.91% (inactive).

Take `CC(C)c1ccc(NC(=O)CSc2nc3ccsc3c(=O)n2Cc2ccc(C(=O)O)cc2)cc1`: the inhibition was -12% (inactive).

As for `COC(=O)CC1=C(C(=O)OC)C(c2ccc3c(c2Cl)OCO3)C(C#N)=C(N)O1` (stereo not given), the inhibition was -2.85% (inactive).

Consider `CCC(=C(c1ccc(OC)cc1)c1ccc(OC)cc1)c1cn(CC(O)CN(CCO)CCO)c2ccccc12` (stereo not given), for which the inhibition is 1.98% (inactive).

Take `COc1ccccc1-n1c(SCC(=O)Nc2ccc(F)cc2)nc2c(c1=O)SCC2`: the inhibition was 4.39% (inactive).

With `C=CCn1c2ccccc2n2nc(C)c(=O)nc12`, the inhibition was 5.77% (inactive).

As to `COc1ccc(NC(=O)Cc2ccccc2)cc1`, the inhibition was -3.71% (inactive).

Take `COc1ccc(/C=C/C(=O)NCCCc2ccccc2)cc1`: the inhibition was 2.3% (inactive).

`CCNC(=S)N1CCNC(=O)C1CC(=O)OC` (stereo not given): the inhibition was -0.49% (inactive).

As for `CCCSC(=S)NC1CCS(=O)(=O)C1` (stereo not given), the inhibition was 14.2% (inactive).

As for `C=CCSC(=S)NC1CCS(=O)(=O)C1` (stereo not given), the inhibition is 4.24% (inactive).

As to `COCCSc1nnc(NC(=O)C2CCCO2)s1` (stereo not given), the inhibition is -16.4% (inactive).

In the case of `Oc1c(C(c2ccccn2)N2CCCCC2)cc(Cl)c2cccnc12` (stereo not given), the inhibition is 20.3% (inactive).

In the case of `CC(=O)NC(c1ccc(C)cc1)c1cc(Cl)c2cccnc2c1O` (stereo not given), the inhibition was -5% (inactive).

Turning to `CN1CCN(C(c2ccccn2)c2cc(Cl)c3cccnc3c2O)CC1` (stereo not given), the inhibition was -16.9% (inactive).

Regarding `CN1CCN(C(c2cccnc2)c2ccc3cccnc3c2O)CC1` (stereo not given), the inhibition was 4.05% (inactive).

`CCN1CCN(C(c2ccc(C(F)(F)F)cc2)c2ccc3cccnc3c2O)CC1` (stereo not given): the inhibition was -8.31% (inactive).

`CN1CCN(C(c2ccc(C(F)(F)F)cc2)c2cc(Cl)c3cccnc3c2O)CC1` (stereo not given): the inhibition is 2.9% (inactive).

`Oc1c(C(c2ccc(Cl)cc2)N2CCCC2)cc(Cl)c2cccnc12` (stereo not given): the inhibition was -16.5% (inactive).

As to `Oc1c(C(c2ccccn2)N2CCC(Cc3ccccc3)CC2)cc(Cl)c2cccnc12` (stereo not given), the inhibition is -1.4% (inactive).

On to `CCOCCOC(=O)c1ccc(-n2cncn2)nc1`, for which the inhibition was 19.6% (inactive).

In the case of `Cn1c(NC(=O)CC2CCCCC2)cc(=O)n(C)c1=O`, the inhibition is -13.1% (inactive).

Consider `C/C(=N\Nc1nc2ccccc2[nH]1)c1ccc2c(c1)OCCO2`, for which the inhibition was 11.8% (inactive).

Take `COc1ccc(Br)cc1C(=O)NC(=S)Nc1c(C)n(C)n(-c2ccccc2)c1=O`: the inhibition is 14.4% (inactive).

As for `CC1(c2ccccc2)NC(=O)N(CC(=O)NCCC2=CCCCC2)C1=O` (stereo not given), the inhibition is 0.28% (inactive).

For the compound `CNC[C@H](CC1CCCCC1)NC[C@H](CO)NCC1(c2ccccc2)CC1`, the inhibition is -8.16% (inactive).

Take `CNC[C@H](CC1CCCCC1)NC[C@H](NCCC1CCCC1)[C@H](C)O`: the inhibition was 22.8% (inactive).

For the compound `O=C(CC12CC3CC(CC(C3)C1)C2)NC(Cc1ccccc1)C(=O)O` (stereo not given), the inhibition was -9.42% (inactive).

On to `CNC[C@H](CC1CCCCC1)NC[C@H](CO)NCCc1cccc(C(F)(F)F)c1`, for which the inhibition was 10.8% (inactive).

For the compound `CCC[C@@H](CN[C@@H](CNC)C(C)C)NCCCCc1ccccc1`, the inhibition was 16.7% (inactive).

As for `CCC[C@@H](CNC)NC[C@H](Cc1ccccc1)NCCCCc1ccccc1`, the inhibition was 3.99% (inactive).

Take `CC(C)n1nc(C(=O)OCC(=O)N(C)C2CCS(=O)(=O)C2)c2ccccc2c1=O` (stereo not given): the inhibition was -1.06% (inactive).

For the compound `COCCn1c(SCc2cccc(F)c2)nc2cc(C(=O)OC)ccc2c1=O`, the inhibition is 6.64% (inactive).

With `O=C(c1cc(-c2cccc(O)c2)on1)N1CCCCCC1`, the inhibition is 14.9% (inactive).

Consider `CN(C)S(=O)(=O)c1cccc(NC(=O)COc2ccc(C(=O)c3ccccc3)cc2)c1`, for which the inhibition was -35.4% (inactive).

As for `COc1ccc(CCn2c(-n3nc(C)cc3C)nc3c2c(=O)[nH]c(=O)n3C)cc1`, the inhibition was 0.46% (inactive).

Take `O=C(NCC(=O)N1CCCCC1)c1ccc(Br)o1`: the inhibition was 20.3% (inactive).

Consider `N#C/C(=N\Nc1ccc(S(=O)(=O)N2CCOCC2)cc1)C(N)=S`, for which the inhibition was 6.96% (inactive).

With `O=C(Nc1ccc(SC(F)F)cc1)C1CC(=O)N(Cc2ccccc2)C1` (stereo not given), the inhibition is 17.5% (inactive).

Regarding `OCC1(Cc2ccc(Cl)cc2)CCN(Cc2ccc(F)c(F)c2)CC1`, the inhibition was 1.77% (inactive).

Regarding `CCn1c(=O)n(CC)c2cc(NC(=O)c3ccccc3Cl)ccc21`, the inhibition is -4.48% (inactive).

In the case of `C/C(CC(=O)Nc1ccc2c(c1)OCO2)=N\NC(=O)OC(C)(C)C`, the inhibition was 1.68% (inactive).

For the compound `Cc1ccc(C(=O)Nc2cccc(NC(=O)c3cccs3)c2)c(C)c1`, the inhibition was -6.14% (inactive).

With `Cc1cc(C)c(S(=O)(=O)NCCCn2ccnc2)c(C)c1`, the inhibition is -3.5% (inactive).

Turning to `CCCCC[n+]1cccc2c3ccccc3ccc21`, the inhibition is 0.18% (inactive).

Turning to `CCCCCCCCCCCCCCCC[n+]1cccc2ccccc21`, the inhibition is -4.68% (inactive).

In the case of `O=C(C[n+]1cc(-c2ccc(F)cc2)n2c1CCC2)N1c2ccccc2Sc2ccccc21`, the inhibition was -2.79% (inactive).

Turning to `Cc1ccc(-c2c[n+](CC(=O)N3c4ccccc4Sc4ccccc43)c3n2CCC3)cc1`, the inhibition is 6.09% (inactive).

For `O=C(C[n+]1cc(-c2ccccc2)n2c1CCC2)N1c2ccccc2Sc2ccccc21`, the inhibition was 13.9% (inactive).

With `COc1ccc(-c2c[n+](CC(=O)N3c4ccccc4Sc4ccccc43)c3n2CCC3)cc1`, the inhibition was 18.6% (inactive).

Consider `CC/C(=N\NC(=O)c1ccncc1)C12CC3CC(CC(C3)C1)C2`, for which the inhibition is 8.69% (inactive).

As for `CCOC(=O)N1CCC(=NNC(=O)COc2ccc(C#N)cc2)CC1`, the inhibition is -4.18% (inactive).

For the compound `COc1ccc(OC)c(CCNC(=O)c2sc3nc4n(c(=O)c3c2C)CCC4)c1`, the inhibition is 4.26% (inactive).

Take `Cc1ccc(/C=N/NC(=O)c2ccoc2C)s1`: the inhibition is 0.98% (inactive).

As for `Cc1occc1C(=O)N/N=C/c1ccc(Br)s1`, the inhibition was 1.4% (inactive).

As to `CC(/C=N\NC(=O)CN1CCN(S(=O)(=O)c2ccc(C)cc2)CC1)=C\c1ccccc1`, the inhibition is -12% (inactive).

As for `CCOC(=O)[C@H]1[C@H]2COc3ccccc3[C@@H]2N2C(=O)c3ccccc3NC(=O)[C@@]12C`, the inhibition is -4.39% (inactive).

Consider `CCCOc1ccc(-c2nc(N3CCN(C)CC3)c3ccccc3n2)cc1`, for which the inhibition was 9.86% (inactive).

Take `O=C(NC(c1ccccc1)c1cc(Cl)c2cccnc2c1O)c1cccnc1` (stereo not given): the inhibition is -1.98% (inactive).

For the compound `O=C(O)COc1ccccc1C(Nc1ccccn1)c1cc(Cl)c2cccnc2c1O` (stereo not given), the inhibition was -6.17% (inactive).

As to `CC(=O)c1ccc(OCC(O)CN2CCN(CCO)CC2)cc1` (stereo not given), the inhibition is -2.27% (inactive).

Regarding `O=C(COC(=O)CCCN1C(=O)c2cccc3cccc(c23)C1=O)Nc1cccc(C(F)(F)F)c1`, the inhibition was -5.09% (inactive).

For `Cc1ccc(OCCCNC2CCCC2)cc1`, the inhibition is 2.57% (inactive).

`CCOc1ccc(OCCNC2CCCC2)cc1`: the inhibition was 6.72% (inactive).

As to `COCc1cc(CN2CCCC2)c(O)c2ncccc12`, the inhibition was -3.73% (inactive).

As to `O=C(Oc1c(CN2CCOCC2)cc(Cl)c2cccnc12)c1cccs1`, the inhibition is -0.05% (inactive).

For `O=C(Oc1c(CN2CCOCC2)cc(Cl)c2cccnc12)c1ccccc1Cl`, the inhibition is 4.13% (inactive).

Regarding `Oc1c(CN2CCN(c3ccccc3)CC2)cc(Br)c2cccnc12`, the inhibition was -1.71% (inactive).

For the compound `O=C(Nc1ccc(-c2nc3cccnc3s2)cc1)c1cccnc1Cl`, the inhibition is 16.9% (inactive).

Turning to `CC(=O)Nc1ccc(S(=O)(=O)N2CCN(c3cc(C)nc4ncnn34)CC2)cc1`, the inhibition was -16.9% (inactive).

On to `O=C(Nc1ccccc1)Nc1ccc(F)cc1F`, for which the inhibition was -5.6% (inactive).

As to `CC(=O)Nc1cccc(NC(=S)Nc2ccc(F)cc2F)c1`, the inhibition was 4.43% (inactive).

Regarding `CCOc1ccc2nc(N(CCCN(C)C)C(=O)c3ccc4c(c3)CCCC4)sc2c1`, the inhibition was 2.97% (inactive).

Turning to `Cc1cccc2sc(N(CCCN(C)C)C(=O)c3sc4ccccc4c3Cl)nc12`, the inhibition is -4.13% (inactive).

With `Cc1ccc(C(=O)N(CCCN(C)C)c2nc3ccc(Cl)cc3s2)cc1C`, the inhibition is 9.54% (inactive).

Take `CN(C)CCN(C(=O)C1=COCCO1)c1nc2ccc(F)cc2s1`: the inhibition is -3.62% (inactive).

Consider `CCN(CC)CCN(C(=O)c1ccc2c(c1)CCCC2)c1nc2ccc(C)cc2s1`, for which the inhibition is -8.88% (inactive).

For `CN(C)CCCN(C(=O)c1ccc2c(c1)CCCC2)c1nc2ccc(F)cc2s1`, the inhibition is 16.4% (inactive).

In the case of `CN(C)CCCN(C(=O)C1=COCCO1)c1nc2ccc(Br)cc2s1`, the inhibition is -8.06% (inactive).

Consider `CN(C)CCCN(C(=O)c1sc2ccccc2c1Cl)c1nc2ccc(F)cc2s1`, for which the inhibition is -7.99% (inactive).

With `Cc1cccc(Cl)c1OCCN1CCCC1`, the inhibition was -6.23% (inactive).

As to `O=C(NCCN1CCOCC1)/C(=C/c1ccc(Cl)cc1)NC(=O)c1ccccc1`, the inhibition was 0.05% (inactive).

For the compound `COc1cc(CCC(=O)OCC(=O)Nc2ccc(C)cc2Cl)cc(OC)c1OC`, the inhibition is -0.48% (inactive).

On to `Cc1ccc(S(=O)(=O)Nc2nncs2)cc1`, for which the inhibition was -8.26% (inactive).

In the case of `CC(CCN1CCN=C1Nc1ccccc1)c1ccccc1` (stereo not given), the inhibition is 0.31% (inactive).
